Compound activity as filed in PubChem BioAssay.
ABHD5 PLIN5 PPI: ABHD5-PLIN5 protein interaction inhibition; Split G. princeps luciferase complementation, luminescence, 4 h; inhibition, % at 4 µM; actives 0.78% (n = 360,000);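 active = inhibition above the mean inhibition across every tested compound plus 3 SD, cut at about 22% in these data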
CRFBP-R2 block: blocks CRF-induced signaling of the CRF-BP/CRF-R2 complex | HEK293 CRF-R2/CRF-BP, CRF-induced calcium fluorescence | inhibition, % at 11.8 µM | actives 0.59% (n = 350,000) | AID 588475;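 active = inhibition of the ligand-induced calcium signal above about 50% at the single tested concentration, limit read from the data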
TLR4 MyD88 comp: blocks binding of human TLR4 to MyD88. AID 861. inhibition, % at 8.4 µM. HeLa CL3-4 TLR4/MyD88 BLA complementation, FRET ratio. actives 0.18% (n = 200,000). O00206+Q99836; in the data active = inhibition above about 25%
NOD2 RIPK2 PPI: inhibitors of human NOD2-RIPK2 interaction. O43353. CHO BLA complementation NOD2-RIPK2, CCF4 ratio. inhibition, % at 4.98 µM. actives 0.38% (n = 360,000). AID 624267; in the data active = inhibition above about 21%
TLR9-MyD88 inh: TLR9-MyD88 interaction inhibition; inhibition, % at 4.98 µM; actives 0.21% (n = 340,000); Q9NR96+Q99836; CHO BLA complementation TLR9-MyD88, CCF4 FRET ratio;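 active = inhibition above the mean over all tested compounds plus 3 SD, cut at about 21% in these data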
m5-HT2A agonist: agonists of mouse serotonin 5-HT2A receptor (HTR2A) | actives 0.66% (n = 360,000) | P35363 | AID 624169 | activation, % at 7.6 µM | CHO-K1 mHTR2A beta-arrestin complementation, luminescence; percent of 30 µM serotonin response;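 active = activation above a run cutoff, the mean activation of all tested compounds plus 3 SD, cut at about 14% in these data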
Target sequence (P35363 whole entry, looked up): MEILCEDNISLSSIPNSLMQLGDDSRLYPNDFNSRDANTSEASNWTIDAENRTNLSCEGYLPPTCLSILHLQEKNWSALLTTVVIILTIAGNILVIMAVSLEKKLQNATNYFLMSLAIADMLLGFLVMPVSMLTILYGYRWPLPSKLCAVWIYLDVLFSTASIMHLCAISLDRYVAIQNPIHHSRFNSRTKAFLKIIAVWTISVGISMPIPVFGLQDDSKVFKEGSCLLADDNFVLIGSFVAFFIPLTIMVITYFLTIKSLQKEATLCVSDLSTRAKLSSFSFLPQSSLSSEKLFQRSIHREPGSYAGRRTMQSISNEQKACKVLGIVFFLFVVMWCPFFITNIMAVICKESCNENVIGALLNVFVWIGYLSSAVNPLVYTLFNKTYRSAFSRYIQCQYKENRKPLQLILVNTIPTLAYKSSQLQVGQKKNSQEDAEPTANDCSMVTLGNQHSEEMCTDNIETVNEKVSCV
TLR4 MyD88 cnf: confirmation of human TLR4-MyD88 binding inhibitors | shares compounds with TLR4 MyD88 comp | AID 941 | inhibition, % at 8.4 µM | actives 50% (n = 350) | HeLa CL3-4 BLA complementation, CCF4 FRET ratio;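 active = mean inhibition across three repeat runs above about 25% carried over from the earlier screen, limit read from the data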
BLA inhibitor ct: beta-lactamase inhibition flagged in TLR4-MyD88 counter-screen; shares compounds with TLR4 MyD88 comp; HeLa BLA reporter, CCF4 FRET ratio; actives 63% (n = 350); inhibition, % at 8.4 µM;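 active = mean inhibition over three repeats above about 26% taken from the earlier screen, limit read from the data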;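 also: HeLa cells stably expressing beta-lactamase reporter as counterscreen for TLR4-MyD88 inhibitors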
Each line names hits and unclear results; the compound was inactive in the other large screens (follow-up assays come after a bar, where shown). The list is not random: actives were taken first. Their share in the collection is about 2.4%.

CCOC(=O)C1=C(C)N=c2s/c(=C\c3ccc(OC(C)=O)c(OCC)c3)c(=O)n2C1/C=C/c1ccccc1 (stereo not drawn)	TLR4 MyD88 comp 54.0 | TLR4 MyD88 cnf 26.4 | BLA inhibitor ct inactive
COc1cc2c(cc1OCc1ccccc1)/C(=C/C(=O)OCc1ccccc1)OC2	none (no result: CRFBP-R2 block, TLR4 MyD88 comp, TLR9-MyD88 inh)
COc1ccc(SCC(=O)Nc2ccccc2Cl)cc1	CRFBP-R2 block 80.2
O=C(Sc1cccc2cccnc12)c1ccc(F)cc1	TLR4 MyD88 comp 28.7 (no result: ABHD5 PLIN5 PPI, CRFBP-R2 block, NOD2 RIPK2 PPI, TLR9-MyD88 inh, m5-HT2A agonist) | TLR4 MyD88 cnf 26.4 | BLA inhibitor ct 39.9
Oc1ccc(-c2onc(C(F)(F)F)c2-c2cscn2)c(O)c1	none
CCCn1c(=O)[nH]c(=O)c2c1nc(-c1ccccc1OC(F)F)n2CCOC	TLR4 MyD88 comp 26.5 | TLR4 MyD88 cnf inactive | BLA inhibitor ct inactive
O=C(OCn1ncc(Cl)c(Cl)c1=O)c1ccc(F)cc1	TLR4 MyD88 comp 26.9 (no result: ABHD5 PLIN5 PPI, CRFBP-R2 block, NOD2 RIPK2 PPI, TLR9-MyD88 inh, m5-HT2A agonist) | TLR4 MyD88 cnf 28.7 | BLA inhibitor ct inactive
COc1ccccc1Cc1c(-c2cccc(Cl)c2)nc2ccc(Br)cn12	none (no result: CRFBP-R2 block, TLR4 MyD88 comp, TLR9-MyD88 inh)
CC(Sc1nnc(-c2cccs2)n1-c1ccccc1)C(=O)NCc1ccco1 (stereo not drawn)	none
C/C=C(\C)C(=O)OC1[C@H](OC(C)=O)C2(CO)C(CC1(C)C)C1=CCC3C4(C)CCC(O[C@@H]5O[C@H](C(=O)O)[C@@H](O[C@@H]6O[C@H](CO)[C@@H](O)[C@H](O)[C@H]6O)[C@H](O)[C@H]5O[C@H]5O[C@H](CO)[C@@H](O)[C@H](O)[C@H]5O)[C@](C)(CO)C4CCC3(C)[C@]1(C)C[C@H]2O (stereo partly drawn)	NOD2 RIPK2 PPI 30, TLR9-MyD88 inh 58, m5-HT2A agonist 15 (no result: TLR4 MyD88 comp)
O=S1(=O)CC(N2CCCC2)CN1Cc1cn(Cc2ccc(Cl)cc2)nn1 (stereo not drawn)	none (no result: CRFBP-R2 block, TLR4 MyD88 comp, TLR9-MyD88 inh)
COc1ccc(C)cc1S(=O)(=O)N1CCN(S(=O)(=O)c2cc(C)ccc2OC)C(C)C1 (stereo not drawn)	TLR4 MyD88 comp 27 | TLR4 MyD88 cnf inactive | BLA inhibitor ct inactive
COC(=O)c1sc2ccccc2c1NC(=O)c1ccc(S(=O)(=O)N2CC(C)CC(C)C2)cc1 (stereo not drawn)	none
O=C(c1cc(-c2ccccc2)on1)N1CCN(c2ccccc2)CC1	none (no result: TLR4 MyD88 comp)
COc1ccc(-n2c(-c3ccc(Br)cc3)c[n+]3c2CCc2ccccc2-3)cc1	TLR4 MyD88 comp 26.5 | TLR4 MyD88 cnf 25.5 | BLA inhibitor ct inactive
COc1cc2c3nnc(-c4ccc(F)cc4)c-3cn(Cc3ccccc3F)c2cc1OC	TLR4 MyD88 comp 62 | TLR4 MyD88 cnf 44 | BLA inhibitor ct 84
Cc1cc(C)cc(N(C(=O)CCC(=O)Nc2cc(C)on2)C(C(=O)NC2CCCC2)c2ccco2)c1 (stereo not drawn)	none
Cc1ccc(-n2nnnc2SCC(=O)Nc2cccnc2Cl)cc1	CRFBP-R2 block 53
O=c1c(Cl)c(Cl)cnn1Cc1ccc(F)cc1	TLR4 MyD88 comp 26.7 | TLR4 MyD88 cnf inactive | BLA inhibitor ct inactive
Cc1ccsc1/C=N/NC(=O)CNC(=O)c1ccco1	none
CC(C)Nc1ncnc2c1ncn2[C@H]1CN(Cc2ccc(F)cc2)C[C@@H](CO)O1	none (no result: CRFBP-R2 block, TLR4 MyD88 comp, TLR9-MyD88 inh)
CC(=O)Nc1ccc(S(=O)(=O)N2CCN(c3nnnn3-c3ccccc3)CC2)cc1	CRFBP-R2 block 102
Fc1cccc(-c2nnn3c2nc(Cl)c2ccccc23)c1	TLR4 MyD88 comp 35 | TLR4 MyD88 cnf 58 | BLA inhibitor ct 41
O=C(CN1C(=O)NC2(CCCc3ccccc32)C1=O)c1ccc(F)cc1 (stereo not drawn)	none (no result: TLR4 MyD88 comp)
CC(=O)N=c1sc(S(N)(=O)=O)nn1C	CRFBP-R2 block 111
O=C(c1ccc(CS(=O)(=O)c2ccc(Br)cc2)o1)N1CCOCC1	none
CCOC(=O)c1ccoc1CSCc1ccc(C(=O)OC)o1	TLR4 MyD88 comp 27 | TLR4 MyD88 cnf inactive | BLA inhibitor ct inactive
CCOc1ccc(CCNC(=O)C2CCCN(c3ncnc4c3nc3n4CCCCC3)C2)cc1 (stereo not drawn)	CRFBP-R2 block 115 (no result: TLR4 MyD88 comp)
COc1ccc(-c2ccc3c(N)c(C(=O)c4ccc(OC)c(OC)c4)sc3n2)cc1	TLR4 MyD88 comp 27 | TLR4 MyD88 cnf inactive | BLA inhibitor ct 45
O=[N+]([O-])c1ccc(Sc2ccccc2)nc1	CRFBP-R2 block 53.5
CC1(C(=O)NCCC#N)CCN1C(=O)C1(c2ccccc2)CCCC1 (stereo not drawn)	none (no result: CRFBP-R2 block, TLR4 MyD88 comp, TLR9-MyD88 inh)
COc1ccccc1-n1c(=S)sc2c(=O)n(Cc3ccco3)c(SC)nc21	CRFBP-R2 block 60
COC(=O)Nc1sc2c(c1C(N)=O)CCCCCC2	TLR4 MyD88 comp 26 | TLR4 MyD88 cnf inactive | BLA inhibitor ct inactive
O=C(CSc1nnc(CNc2cccc(C(F)(F)F)c2)n1Cc1ccco1)NCc1ccco1	TLR4 MyD88 comp 26 | TLR4 MyD88 cnf inactive | BLA inhibitor ct inactive
O=C(CCCn1c(=S)[nH]c2ccsc2c1=O)NC1CCCCC1	none (no result: TLR4 MyD88 comp)
NC(N)=N/N=C/c1cccc([N+](=O)[O-])c1O	none
CC(=O)C1=C(C)NC(SCC(=O)c2ccc(-c3ccccc3)cc2)=C(C#N)C1c1cccnc1 (stereo not drawn)	TLR4 MyD88 comp 31 (no result: ABHD5 PLIN5 PPI, CRFBP-R2 block, NOD2 RIPK2 PPI, TLR9-MyD88 inh, m5-HT2A agonist) | TLR4 MyD88 cnf inactive | BLA inhibitor ct 36
Clc1cc(Cl)cc(Nc2ccccc2CN(C/C=C/c2ccc3c(c2)OCO3)Cc2ccccc2)c1	none (no result: TLR4 MyD88 comp)
CN(C)c1ccc(/C=C/C(O)=C2/C(=O)N(C)C3(C)CC2c2ccccc2O3)cc1 (stereo not drawn)	TLR4 MyD88 comp 48.6 (no result: ABHD5 PLIN5 PPI, CRFBP-R2 block, NOD2 RIPK2 PPI, TLR9-MyD88 inh, m5-HT2A agonist) | TLR4 MyD88 cnf 35.2 | BLA inhibitor ct 68.4
COc1cccc(CC(=O)Nc2nccs2)c1	TLR4 MyD88 comp 25.8 | TLR4 MyD88 cnf inactive | BLA inhibitor ct inactive
CCOC(=O)c1c(C)nc2c(C#N)cnn2c1C	TLR4 MyD88 comp 25 | TLR4 MyD88 cnf inactive | BLA inhibitor ct inactive
O=S(=O)(Nc1cc(Sc2cccc3cccnc23)c(O)c2ccccc12)c1ccc(F)cc1	TLR4 MyD88 comp 29.5 (no result: ABHD5 PLIN5 PPI, NOD2 RIPK2 PPI, TLR9-MyD88 inh, m5-HT2A agonist) | TLR4 MyD88 cnf 25.4 | BLA inhibitor ct 31.9
Cc1cccn2c(=O)c3cc(C(=O)NCc4ccco4)c(=N)n(CCc4ccccc4)c3nc12	none (no result: TLR4 MyD88 comp)
COc1ccccc1N1CCN(c2ccc3c(c2)S(=O)(=O)c2cccc(C(=O)NCc4cccc(F)c4)c2C3=O)CC1	none (no result: TLR4 MyD88 comp)
CC(C)N(C(=O)[C@H]1C[C@H](CC(=O)NCc2cccc(C(F)(F)F)c2)C(=O)N2CCc3c([nH]c4cc(-c5ccco5)ccc34)[C@]12C)C(C)C	ABHD5 PLIN5 PPI 22.2 (no result: TLR4 MyD88 comp)
COCCCNC(=O)C[C@@H]1C[C@@]2(C(=O)OC)CCCCC=C2N(CCC2=CCCCC2)C1=O	none (no result: CRFBP-R2 block, TLR4 MyD88 comp, TLR9-MyD88 inh)
O=C(O)CSc1nc(C(F)(F)F)cc(=O)n1-c1ccccc1	m5-HT2A agonist 17
CCCNC(=O)C1(C)CCCN(CCOc2ccccc2)C1 (stereo not drawn)	none (no result: CRFBP-R2 block, TLR4 MyD88 comp, TLR9-MyD88 inh)
CC(C)Cn1cc(C(=O)N2CCC(C)CC2)c2c3ccccc3n(C)c2c1=O	CRFBP-R2 block 50.4
